# HCV inh: qHTS Assay for Inhibitors of Hepatitis C Virus (HCV) | Huh7.5.1 HCVcc-Cre infection, luciferase reporter, 44 h | Potency, µM (top dose mostly 41.8 µM), usual class: inhibitors | 340,000 tested, 3.4% active
#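 After 44 h co-culture of compound, cells and HCVcc-Cre (~0.5 moi), substrate is added for 15 min at room temperature and luciferase measured over 15 sec. Cells were seeded at 1,000/well and pre-cultured 4 h.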
# SARS PLP yeast: qHTS of Yeast-based Assay for SARS-CoV PLP | S. cerevisiae expressing SARS-CoV PLpro, growth rescue | Potency, µM (highest dose often 32.9 µM), actives largely listed as activators | 330,000 tested, 0.19% active; calls by dose curve; further: nearly all actives have a fitted effect of over 55% in size
# Pf growth 48h: Primary qHTS for delayed death inhibitors of the malarial parasite plastid, 48 hour incubation. P. falciparum luciferase growth in erythrocytes, 48 h. Potency, µM (highest dose often 28.7 µM), hits mostly inhibitors. 310,000 tested, 5.9% active
#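 Compounds are pin-transferred into medium, infected erythrocytes (2% hematocrit, 0.1% parasitemia final) are added, and plates sit one parasite generation at 37 C in 5% CO2. Detection reagent is then added and luminescence measured.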
# Sm TGR block: qHTS Assay for the Inhibitors of Schistosoma Mansoni Peroxiredoxins. purified TGR, DTNB reduction, TNB absorbance 405 nm. Schistosoma mansoni thioredoxin glutathione reductase (TGR), Q962Y6. Potency, µM (doses to about 114 µM), usual class: inhibitors. 360,000 tested, 3% active; further: nearly all actives have a fitted effect of over 60% in size
#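 Kinetic colorimetric format: TGR-catalysed, NADPH-driven DTNB reduction monitored via TNB absorbance. Enzyme dispensed at 20 nM; compound exposure 15 min at room temperature before reaction start.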
# Pf growth 96h: Primary qHTS for delayed death inhibitors of the malarial parasite plastid, 96 hour incubation; P. falciparum luciferase reporter growth, 96 h; Potency, µM (doses to about 28.7 µM), most hits filed as inhibitors; 320,000 tested, 6.9% active
#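 Cell-based qHTS: luciferase-tagged P. falciparum in erythrocytes (2% hematocrit, 0.05% parasitemia final) incubated with compounds for 96 hours, 37 C, 5% CO2; luciferase detection reagent then added and luminescence measured.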
# HCMV antiviral: qHTS Assay for inhibitors of the human cytomegalovirus (HCMV); HFF cells, HCMV-luciferase reporter, 72 h; active compounds read low; activity change, negative = inhibition, % at 57.5 µM; 410,000 tested, 4.5% active; in the data active means activity change below about -60%; inconclusive means no clear call, values can overlap the other calls; inactive means above about -39%
#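 Two compound doses tested in HFFs infected with HCMV-luciferase, MOI 1 PFU/cell, 72 h at 37C. Lysate luminescence read with OneGlo; data normalized against buffer-only and 10uM Salinomycin inhibitor controls.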
# A number is an active result; . = inactive; ? = inconclusive; / = not tested or not shown; [ ] = remark or other dose. The list is not random: actives were taken first. Their share in the collection is about 15%. Unless noted, the call rests on the fitted dose curve; in most records, active means well fitted curve in the direction sought with a large enough effect; inconclusive means small, poorly fitted or top-dose-only effect, or another doubt; inactive means no such curve, though single readings can be large; an effect the other way counts as inactive or inconclusive.
SMILES,HCV inh,SARS PLP yeast,Pf growth 48h,Sm TGR block,Pf growth 96h,HCMV antiviral
OCCN1CCN(CCCN2c3ccccc3Sc3ccc(Cl)cc32)CC1,?,.,12µM,.,6.6µM,.
O=C(O)Cc1sc(N/N=C\c2ccncc2)nc1-c1ccccc1,.,.,?,0.25µM,?,.
CN(C)c1ccc(C(=O)Nc2ccc(S(=O)(=O)NC3=NCCCCC3)cc2)cc1,.,.,?,.,12µM,.
CN(C)c1nc(N/N=C\c2ccc(Cl)c([N+](=O)[O-])c2)nc(Nc2ccc(F)cc2)n1,22µM,/,/,/,/,.
Cc1ccc(CNC(=O)c2cc3c(=O)n4cccc(C)c4nc3n(CC3CCCO3)c2=N)cc1 (stereo not drawn),/,.,?,.,8.28µM,/
Cc1nc2sccn2c(=O)c1S(=O)(=O)Nc1cc(C(F)(F)F)ccc1Cl,/,/,/,.,/,.
OCCNCC12CC3CC(CC(C3)C1)C2,.,.,.,/,?,.
CN(Cc1ccccc1)C1=CC(=[N+]2CCCCC2)CC(C)(C)C1,2.82µM,.,0.37µM,?,0.329µM,-77.0
CCCOc1ccccc1NC(=O)c1ccc(N)cc1,7.1µM,.,.,.,?,.
COc1cccc(N2CCN(Cc3ccco3)CC2)c1,.,.,.,.,.,.
O=C1CCCc2nc3nc4ccccc4n3cc21,/,.,.,.,.[5.75 µM],/
COc1ccccc1NC(=O)Cn1c(=O)n(-c2cccc(Cl)c2)c(=O)c2c1c1cc(C)ccc1n2C,/,/,/,.,/,.
COc1ccc(N2CCN(C(CNC(=O)C(=O)NCCc3ccccc3)c3cccnc3)CC2)cc1 (stereo not drawn),/,/,/,.,/,.
O=C(CSc1nncs1)NCc1ccc(F)cc1,.,.,.,.,.,.
O=C(NC(=S)Nc1ccccc1N1CCOCC1)c1ccc(-c2ccccc2F)o1,.,.,.,.,14.7µM,.
CCc1ccc(Nc2cc(C)nc3nc(C)nn23)cc1,.[8.37 µM],?,1.3µM,.,.,.
c1cncc(CSc2nnc(-c3cccnc3)n2Cc2ccco2)c1,/,.,.,?,.,.
COC(=O)c1ccc(OC(=O)CCc2cc(OC)c(OC)c(OC)c2)cc1,.,.,.,.,.,.
CCOC(=O)Nc1c2ccccc2nc2ccccc12,.,.,15µM,.,10µM,.
CCNC(=O)CN(c1ccc(Cl)cc1)S(=O)(=O)c1ccccc1,.,.,.,.,/,.
NNc1nc(-c2ccccc2)nc(-c2ccccc2)c1Br,.,/,/,/,/,.
COC(=O)c1ccccc1N(C)S(=O)(=O)c1cc2c3c(c1)CC(=O)N3CCC2,/,/,/,.,/,.
O=C(Nc1cccnc1Cl)c1ccc(S(=O)(=O)N2CCCCCC2)cc1,?,.,?,.,/,-82
COc1ccc(N2CCN(CCCNC(=O)C(=O)c3c[nH]c4ccccc34)CC2)cc1,?,.,3.7µM,.,2.08µM,.
CCc1cc(C(=O)NC2CCCc3c2cnn3-c2ccc(F)cc2F)no1 (stereo not drawn),/,/,/,/,/,-71.3
SMILES,HCV inh,SARS PLP yeast,Pf growth 48h,Sm TGR block,Pf growth 96h,HCMV antiviral
Clc1ccc(CSc2nnc(-c3cccnc3)n2Cc2ccco2)c(Cl)c1,?,.,.,14µM,?,?
Nc1cc(Cl)ccc1C(=O)OCC(=O)NCC1CCCO1 (stereo not drawn),.,.,/,/,/,.
COc1ccc(NC(=S)Nc2ccc(C)c(Cl)c2)cc1OC,.,.,.,.,.,?
COCC1CCN(Cc2c(C(=O)N3CCOCC3)nc3c(C)cccn23)C1 (stereo not drawn),/,/,/,/,/,.
FC(F)Oc1ccc(NC(=S)NCc2ccccc2)cc1,.,.,.,.,.,.
CC1CCCC(C)N1C(=O)c1ccccc1Nc1ccc(SC(F)F)cc1 (stereo not drawn),2.8µM,.,?,.,13µM,.
CCO[C@@H]1OC(C(=O)N2CCCCCCC2)=C[C@H](c2csc3ccccc23)[C@H]1CCCO,.[8.37 µM],.,8.3µM,.,?,.
CCN(C(=O)c1nn(-c2ccc(OC)cc2)c(=O)c2c1c1ccccc1n2C)c1ccc(OC)cc1,.,.,.,.,.,.
Cc1cc(C)cc(NC(=S)N2CCN(S(=O)(=O)c3ccccc3)CC2)c1,?,.,?,.,3.7µM,?
O=C(NC1CCCc2c1cnn2-c1ccc(F)cc1F)c1ccccc1N1CCOCC1 (stereo not drawn),/,.,?,.,4.15µM,-75.2
O=C(Cn1nc(Cc2ccncc2)c2ccccc2c1=O)N1CCc2ccccc2C1,?,.,.,.,.,.
CC(C)c1ccc(NC(=O)CN2C(=O)COc3ccc(S(=O)(=O)N4CCCCCC4)cc32)cc1,/,/,/,.,/,.
CC1(NCc2ccc(Cl)cc2)COP(=O)(NCc2ccccc2)OC1 (stereo not drawn),.,/,/,/,/,-83
CC[C@@]12C(=O)N(c3ccc(C)cc3)C(=O)N1[C@H](c1cccc(C)c1)[C@@H]1C(=O)N(Cc3ccccc3)C(=O)[C@@H]12,.,.,?,.,?,.
CN1c2ccccc2-c2nc3ccccc3n2C1c1ccncc1 (stereo not drawn),.,.,?,.,?,.
CCCn1c(NC(=O)C2CCN(C(=O)c3ccccc3C)CC2)nc2ccccc21,?,.,12µM,.,?,.
Cc1cccc(/C(N)=N/OC(=O)N2c3ccccc3Sc3ccccc32)c1,.,.,?,.,6.57µM,.
C=CCSc1ncc(CO)n1Cc1ccccc1,.,.,.,.,.,?
Cc1ccccc1-c1nc(CS(=O)(=O)CC(=O)Nc2c(C)cccc2C)c(C)o1,/,/,/,?,/,-78
COc1ccc(CN2CCC(CO)(CCOc3ccccc3)CC2)c(OC)c1C,?,.,3.7µM,.,.,.
O=C1c2ccc(Cl)cc2S(=O)(=O)c2cccc(C(=O)N3CCC(Cc4ccccc4)CC3)c21,?,.,.,?,.,.
COc1ccc(/C=C/C(=O)NCc2ccccn2)cc1,.,.,.,.,.,.
CCCN1C2=NS(=O)(=O)CCN2c2ccccc21,.,.,.,.,/,-101
O=C(CN1CCN(c2ccccc2)CC1)NC(=O)NCc1ccco1,.,.,.,.,.,.

# Screening data deposited in PubChem BioAssay by National Center for Advancing Translational Sciences (NCATS).
